Experimental findings from PubChem BioAssay (Tox21) are described below.

Test [1] is described as follows: qHTS assay for small molecules that induce genotoxicity in human embryonic kidney cells expressing luciferase-tagged ATAD5 (AID 651632). Also: nearly all actives have a fitted effect of over 15% in size. Put shortly: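 HEK293T cells carrying a luciferase reporter tagged to ATAD5 were exposed to compound or DMSO vehicle for 16 hr at 37C, 5% CO2. Amplite was added, and after 30 min at room temperature luciferase activity was read as a marker of ATAD5 induction.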
(In general: qHTS replaces the single test concentration by a dilution series.)

Test [2] can be described thus: qHTS assay for small molecule agonists of the p53 signaling pathway - cell viability (AID 651633; calls by dose curve;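 also: p53RE-bla HCT reporter cells with a stable beta-lactamase p53 reporter; series mostly up to about 83 µM; nearly all actives have a fitted effect of over 30% in size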). Put shortly:
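p53RE-bla cells, seeded at 4,000 per well and rested 5 h at 37 C/5% CO2, received compounds in DMSO for 16 h at 37 C. CellTiter-Glo was then added, and luminescence was read after 30 min at room temperature to gauge cytotoxicity.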

Test [3] is described as follows: qHTS assay for small molecules that induce genotoxicity in human embryonic kidney cells expressing luciferase-tagged ATAD5 - cell viability (AID 651634; calls by dose curve; also: nearly all actives have a fitted effect of over 25% in size). Put shortly: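 HEK293T cells expressing luciferase-tagged ATAD5 were exposed to compound or DMSO for 15.5 hr at 37C, 5% CO2. Viability was then read as live-cell protease activity by CellTiter-Fluor fluorescence after 30 min at 37C.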

Test [4] is described as follows: qHTS assay for small molecule disruptors of the mitochondrial membrane potential - cell viability (AID 720634; calls by dose curve;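 also: human HepG2 liver cancer cells; series mostly up to about 83 µM; nearly all actives have a fitted effect of over 20% in size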). An outline of the steps: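 HepG2 cells seeded overnight at 37 C, then exposed to compound or DMSO for 1 hr at 37 C, 5% CO2. m-MPI dye added, then CellTiter-Glo for 30 min at room temperature; viability read as ATP luminescence.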
A short description of test [5]: qHTS assay for small molecule disruptors of the mitochondrial membrane potential (AID 720635). Also: potency is read from the fitted curve at half-maximal effect. An outline of the steps: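 HepG2 cells (2,000/well) attached overnight at 37C, then took compound for 1 hr at 37C, 5% CO2. Mito-MPS dye was added for 30 min; fluorescence was read at 490/535 nm (monomers) and 540/590 nm (aggregates).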
Test [6] in a line: qHTS assay to test for compound auto fluorescence at 590 nm (red) in HepG2 cells (AID 720674). Put shortly:
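Compound auto-fluorescence is scored relative to Rose Bengal sodium, measured at 540/590 nm in live HepG2 cultures after 1 hr compound contact (37 C, 5% CO2).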

A short description of test [7]: qHTS assay to test for compound auto fluorescence at 535 nm (green) in HepG2 cells (AID 720675).
Test [8] can be described thus: qHTS assay to test for compound auto fluorescence at 460 nm (blue) in HEK293 cells (AID 720678). Put shortly:
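HEK293 cells (2,000 per well, medium with 10% dialyzed FBS) attached for 4-5 hr at 37C, then received compound and stood overnight at 37C, 5% CO2. Blue fluorescence was read at Ex/Em 405/460 nm and expressed relative to triamterene.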

Test [9] is described as follows: qHTS assay to test for compound auto fluorescence at 590 nm (red) in HEK293 cells (AID 720679). An outline of the steps: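 HEK293 cells (2,000/well, medium with 10% dialyzed FBS) attached for 4-5 hr at 37C, received 23 nL compound and were incubated overnight at 37C, 5% CO2. Red fluorescence was then read at 540/590nm Ex/Em, referenced to Rose Bengal sodium.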
Test [10] is described as follows: qHTS assay to test for compound auto fluorescence at 535 nm (green) in HEK293 cells (AID 720680).
Test [11] is described as follows: qHTS assay to test for compound auto fluorescence at 460 nm (blue) in HEK293 cell free culture (AID 720681). An outline of the steps:
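Test compounds were pinned into cell-free culture medium (DMEM with 10% FBS) and fluorescence was read directly at Ex/Em 405/460 nm. Signals were expressed as fluorescence equivalents of triamterene, with DMSO vehicle as control.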

Test [12] is described as follows: qHTS assay to test for compound auto fluorescence at 535 nm (green) in HEK293 cell free culture (AID 720682). An outline of the steps:
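Green-label autofluorescence (485 nm excitation, 535 nm emission) measured on compound added to cell-free culture medium (DMEM, 10% FBS). Output is expressed relative to fluorescein.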

Test [13] in a line: qHTS assay to test for compound auto fluorescence at 590 nm (red) in HepG2 cell free culture (AID 720684). Put shortly:
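Measured in medium alone (MEM containing 10% FBS) following pintool addition of compound; emission at 590 nm with 540 nm excitation, referenced to Rose Bengal sodium.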

A short description of test [14]: qHTS assay to test for compound auto fluorescence at 460 nm (blue) in HepG2 cell free culture (AID 720685). Put shortly:
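Compound (23 nL) or DMSO pinned into cell-free MEM with 10% FBS; blue fluorescence read at 405/460 nm excitation/emission, expressed as auto-fluorescence equivalency to triamterene.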

The nature of test [15]: qHTS assay to test for compound auto fluorescence at 535 nm (green) in HepG2 cell free culture (AID 720686).
Test [16] can be described thus: qHTS assay to test for compound auto fluorescence at 460 nm (blue) in HepG2 cells (AID 720687). An outline of the steps:
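Cells (2,000/well in MEM with 10% FBS) attached overnight at 37 C, then were exposed to compound or DMSO for 1 hr at 37 C, 5% CO2. Fluorescence read at Ex/Em 405/460 nm, expressed as triamterene-equivalent signal.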

Test [17] has as its target Glucocorticoid receptor (Homo sapiens) (UniProt P04150). As to the kind of experiment: qHTS assay to identify small molecule antagonists of the glucocorticoid receptor (GR) signaling pathway (AID 720692; active = well fitted inhibition curve with a large enough effect in the signal ratio in the repeat runs, not every such curve was filed as active; the % refers to the signal ratio; also: potency is read from the fitted curve at half-maximal effect). An outline of the steps: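 GR-bla HeLa cells (beta-lactamase reporter under glucocorticoid response element) were pre-plated 4 h at 37 C, treated with compounds plus 5 nM dexamethasone (final) for 18 h, then read by LiveBLAzer B/G FRET fluorescence after 2 h.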

The nature of test [18]: qHTS assay to test for compound auto fluorescence at 590 nm (red) in HEK293 cell free culture (AID 720683). Put shortly: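 Tox21 10K library compounds were pinned into cell-free DMEM with 10% FBS and fluorescence was read at excitation 540 nm. Activity is expressed as Rose Bengal sodium equivalency.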
For test [19], the target named is Glucocorticoid receptor (Homo sapiens) (UniProt P04150). Description: qHTS assay to identify small molecule agonists of the glucocorticoid receptor (GR) signaling pathway (AID 720691; active = well fitted activation curve with a large enough effect in the signal ratio in the repeat runs, not every such curve was filed as active; the % refers to the signal ratio). Put shortly:
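GR-bla HeLa cells (beta-lactamase reporter under glucocorticoid response element) were plated 4 h at 37 C/5% CO2, given compounds in DMSO, and incubated 18 h at 37 C. LiveBLAzer B/G FRET substrate was added for 2 h at room temperature, then fluorescence intensity read.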

Test [20] is described as follows: qHTS assay for small molecule agonists of the p53 signaling pathway (AID 651631; calls by dose curve; also: nearly all actives have a fitted effect of over 15% in size). Put shortly:
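HCT-116 cells carrying a beta-lactamase reporter under p53 response elements were dosed with compound for 16 h at 37 °C. LiveBLAzer B/G FRET substrate was then added for 2 h at room temperature, and fluorescence intensity was read to detect pathway agonism.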

Records with an inconclusive call do not appear. The source made the active and inactive calls. Unless noted, calls follow the shape of the dose curve; as a rule, active = well fitted curve in the direction sought with a large enough effect in the repeat runs; inconclusive = weak or mixed curves; inactive = no such curve, though single readings can be large; an effect the other way counts as inactive or inconclusive.

Chain of Glucocorticoid receptor (Homo sapiens) (P04150 whole entry, looked up): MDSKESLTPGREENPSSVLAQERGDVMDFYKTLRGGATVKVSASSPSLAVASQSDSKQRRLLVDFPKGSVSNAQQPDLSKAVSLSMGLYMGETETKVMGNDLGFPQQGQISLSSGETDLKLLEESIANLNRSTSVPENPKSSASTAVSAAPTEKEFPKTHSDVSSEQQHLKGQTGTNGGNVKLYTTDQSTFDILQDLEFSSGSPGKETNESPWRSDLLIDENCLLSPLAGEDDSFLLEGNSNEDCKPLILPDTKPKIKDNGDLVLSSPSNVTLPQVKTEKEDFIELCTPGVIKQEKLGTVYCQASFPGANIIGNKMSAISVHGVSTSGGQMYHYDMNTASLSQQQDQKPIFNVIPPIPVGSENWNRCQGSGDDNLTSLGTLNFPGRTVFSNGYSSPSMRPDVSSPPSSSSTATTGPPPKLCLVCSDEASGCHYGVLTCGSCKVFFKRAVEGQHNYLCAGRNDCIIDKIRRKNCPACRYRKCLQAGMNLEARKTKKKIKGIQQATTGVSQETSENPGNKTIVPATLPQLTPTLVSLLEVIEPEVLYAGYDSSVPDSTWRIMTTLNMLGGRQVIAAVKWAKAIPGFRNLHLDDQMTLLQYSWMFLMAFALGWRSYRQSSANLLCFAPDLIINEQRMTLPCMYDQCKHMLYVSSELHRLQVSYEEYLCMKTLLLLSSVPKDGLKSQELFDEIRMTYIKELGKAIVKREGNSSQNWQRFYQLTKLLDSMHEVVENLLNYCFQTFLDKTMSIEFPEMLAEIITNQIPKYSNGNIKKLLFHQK

For the molecule `NC(=O)Nc1ccc(Cl)c(Cl)c1`, the Potency result in test [1], in test [2], in test [3], in [4], in test [8] and in [11] was “inactive” each time. Also, the Potency entry in test [14] and in test [16] was “inactive” each time. Also, the Potency in [5] was 48.4 µM (active); in test [17], 48.9 µM (active). Further, the call in test [6], in test [7], in test [9], in test [10], in [12] and in [13] was inactive. Moreover, the result in [15] was inactive.
For the molecule `CCCCCCCC/C=C\CCCCCCCC(=O)OC(CO)CO`, the Potency result in [1], in test [2], in [3], in test [4], in test [5] and in test [8] was “inactive” in each case. Besides, the Potency result in test [11], in test [14] and in test [16] was “inactive” throughout. Further, the call in [6], in test [7], in test [9], in test [10], in test [12] and in test [13] was inactive. In [15], the call was inactive.
With `CC[C@H](NC(=O)c1cc(F)ccc1NS(=O)(=O)c1cccc2cccnc12)c1ccccc1`, the Potency result in test [1], in test [2], in test [3], in test [4], in test [8] and in test [11] was “inactive” each time. The Potency entry in test [14] and in test [16] was “inactive” in each case. Moreover, the Potency in [5] is 2.05 µM (active). The call in test [6], in test [7], in test [9], in [10], in test [12] and in test [18] was inactive. The molecule was classed as inactive in [13] and in test [15].
Take `CC(=O)OCC(=O)[C@H]1CC[C@H]2[C@@H]3CCC4=CC(=O)CC[C@]4(C)[C@H]3CC[C@]12C`: the Potency result in test [1], in test [2], in test [3], in test [4], in test [5] and in test [8] was “inactive” throughout. The Potency result in test [11], in test [14], in test [16] and in test [19] was “inactive” throughout. The outcome in test [6], in test [7], in [9], in test [10], in [12] and in test [18] was inactive. Moreover, the molecule was called inactive in test [13] and in test [15]. In test [17], the Potency was 0.848 µM (active).
Take `COCC(O)CO` (stereo not drawn): the Potency result in test [20], in test [1], in [3], in test [4], in [8] and in test [14] was “inactive” throughout. In addition, the Potency entry in test [16], in test [19] and in test [17] was “inactive” throughout. In addition, the outcome in [6], in test [7], in test [10], in test [12], in test [18] and in [15] was inactive.
For `O=C1NCCN1`, the Potency result in test [20], in test [1], in test [3], in test [4], in test [8] and in test [11] was “inactive” each time. In addition, the Potency result in test [14], in test [16], in test [19] and in test [17] was “inactive” throughout. Also, the result in test [6], in test [7], in test [10], in test [12], in [18] and in test [13] was inactive. Further, the result in [15] was inactive.
In the case of `C=CC(=O)NCOCC(C)C`, the Potency entry in test [1], in test [2], in [3], in [4], in test [5] and in [8] was “inactive” throughout. The Potency result in test [11], in test [14] and in test [16] was “inactive” each time. The outcome in test [6], in test [7], in test [9], in test [10], in test [12] and in test [18] was inactive. The outcome in [15] was inactive.
For the molecule `CN1CCN(c2c(F)cc3c(=O)c(C(=O)O)cn4c3c2OCN4C)CC1`, the Potency entry in [20], in test [1], in test [3], in test [4], in [8] and in test [11] was “inactive” throughout. Also, the Potency result in test [14], in test [16], in test [19] and in test [17] was “inactive” each time. Moreover, the outcome in test [6], in test [7], in test [9], in test [10], in test [12] and in test [18] was inactive. Further, the call in test [13] and in test [15] was inactive.
On to `CC(Cl)C(Cl)Cl` (stereo not drawn), for which the Potency result in [1], in [2], in test [3], in test [4], in test [5] and in [8] was “inactive” throughout. Also, the Potency entry in [14], in test [16], in test [19] and in test [17] was “inactive” throughout. For the same molecule, the outcome in test [6], in [7], in test [9], in [10], in test [12] and in test [13] was inactive. Also, in test [15], the call was inactive.
As for `CC(C)=CC=O`, the Potency result in test [1], in test [2], in test [3], in test [4], in test [5] and in test [8] was “inactive” in each case. In addition, the Potency entry in test [14], in [16] and in test [19] was “inactive” throughout. Also, the call in [6], in test [7], in test [9], in test [10], in test [12] and in test [18] was inactive. In addition, the molecule was classed as inactive in [13] and in [15].
Turning to `CCC(Cc1ccccc1)(C(=O)c1ccc(N2CCOCC2)cc1)N(C)C` (stereo not drawn), the Potency entry in test [20], in [1], in [3], in test [8], in test [11] and in test [14] was “inactive” in each case. For the same molecule, the Potency result in test [16] is “inactive”. Further, the Potency in [5] is 30.6 µM (active). In addition, the result in [6], in test [7], in test [10], in test [12], in test [18] and in test [15] was inactive.
`CCCCCCCCCCCC(=O)[O][Sn]([CH2]CCC)([CH2]CCC)[O]C(=O)CCCCCCCCCCC`: the Potency entry in test [1], in [2], in test [3], in test [4], in [5] and in test [8] was “inactive” throughout. In addition, the Potency result in test [11], in test [14] and in test [16] was “inactive” each time. In addition, the call in [6], in [7], in test [9], in test [10], in test [12] and in [18] was inactive. In addition, the result in test [13] and in test [15] was inactive.
As to `CC1CN(c2cc3c(cc2F)c(=O)c(C(=O)O)cn3-c2ccc(F)cc2F)CCN1` (stereo not drawn), the Potency entry in test [1], in [2], in test [3], in [4], in [5] and in [8] was “inactive” throughout. Besides, the Potency result in test [14], in [16], in test [19] and in [17] was “inactive” throughout. The result in test [6], in test [7], in [9], in [10], in test [12] and in test [18] was inactive. Further, the call in [13] and in test [15] was inactive.
